This passage reports inhibition results from PubChem BioAssay AID2012 (Sanford-Burnham Center for Chemical Genomics, 2009).

The target of this assay is Eukaryotic translation initiation factor 4H (Homo sapiens) (UniProt Q15056). The experiment in a line: eIF4H binding inhibition – biochemical, uHTS, fluorescence polarization, translation initiation inhibitor project, primary screen (AID 2012).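 Further: calls also rest on retests at 20 µM and on dose response follow-up.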 The following applies: eIF4H fluorescence polarization binding assay, stronger effect = higher value.

Molecules are shown by their SMILES. Out of some 290,000 compounds screened, about 2,700 (0.93%) were called active. How the calls were made is not given here. Only a selection was taken, and actives are over-represented in it overall.

A word on the inhibition: it is the relative decrease from the control value, in per cent.

Regarding `CCCc1cc(C(=O)Nc2ccc(Cl)cn2)cs1`, the inhibition (at 35 µM) is 2.5% (inactive).

Take `O=C(Nc1nnc(S(=O)(=O)N2CCCCCC2)s1)c1cccc(Br)c1`: under “at 35 µM”, the inhibition is -8.4% (inactive).

In the case of `Cc1ccccc1CN1CCNC(=O)C1CC(=O)NCCC1=CCCCC1` (stereo unspecified), where the note is “at 35 µM”, the inhibition is 5.3% (inactive).

`COCCN1C=C2C(=O)C(C)(OC(=O)C3CCCC3)C(=O)C=C2C=C1c1ccsc1` (stereo unspecified): the inhibition (at 35 µM) was 98.2% (active).

In the case of `CCN(CC)S(=O)(=O)c1ccc(-c2cn3ccc(C)cc3n2)cc1`, under “at 35 µM”, the inhibition is 1.1% (inactive).

As for `O=S(=O)(c1ccc(F)cc1)N1CC=C(c2ccccc2)CC1`, the inhibition (at 35 µM) is -1.4% (inactive).

Regarding `Cc1ccc(NS(=O)(=O)c2ccc(C(C)(C)C)cc2)cn1`, the inhibition (at 35 µM) was -2.4% (inactive).

Regarding `NS(=O)(=O)c1ccc(NC(=O)COC(=O)c2ccco2)cc1`, the inhibition (at 35 µM) is -10.4% (active) and the inhibition (confirmation average, at 20 µM) came to 80.1%.

For the compound `CC(=O)Oc1ccc(-c2cccc(C(=O)N3CCCCC3)c2)cc1`, the inhibition (at 35 µM) is 5.5% (inactive).

On to `CC(Sc1nc2cc(Cl)ccc2s1)C(=O)Nc1ccc2c(c1)OCO2` (stereo unspecified), for which the inhibition is 1.8% (active) (at 35 µM) and 65.1% (confirmation average, at 20 µM).

With `O=C(Nc1ccccc1)/C(=C\c1ccco1)NC(=O)c1ccco1`, the inhibition (at 35 µM) is 26.2% (inactive).

As for `Cc1ccc(S(=O)(=O)NC(=O)c2cccc(C)c2)cc1`, the inhibition (at 35 µM) was -5% (inactive).

Regarding `CC(C)(C)C(=O)OCc1nc(-c2ccc(O)c(O)c2)cs1`, under “at 35 µM”, the inhibition is 1.2% (inactive).

For the compound `CCOC(=O)c1sc2nc(CSc3ccccc3)[nH]c(=O)c2c1C`, the inhibition (at 35 µM) was 2.6% (inactive).

For `O=C(NCc1ccccc1Cl)C1CCN(S(=O)(=O)c2cccc3nonc23)CC1`, the inhibition (at 35 µM) is 9.7% (inactive).

As for `COc1ccc(C2NC(=O)c3ccccc3N2)cc1` (stereo unspecified), the inhibition (at 35 µM) was 7.1% (inactive).

As for `Cc1ccc(NC(=O)C(CC(=O)O)C2CCCO2)c(C)c1` (stereo unspecified), the inhibition (at 35 µM) is -7% (inactive).

Take `Cc1c(-c2cccc(Cl)c2)nc2ccccc2c1C(=O)OCC(=O)N(C)C1CCS(=O)(=O)C1` (stereo unspecified): under “at 35 µM”, the inhibition was -7% (inactive).

As for `O=[N+]([O-])c1ccc(NC(=S)N2CCN(c3ccccn3)CC2)cc1`, the inhibition (at 35 µM) is -4.4% (inactive).

Take `S=C(NCc1ccco1)Nc1ccc2c(c1)OCCO2`: the inhibition (at 35 µM) is -2.7% (active) and the inhibition (confirmation average, at 20 µM) came to 51.4%.

Take `Cc1cc(NC(=O)[C@H](C)NC(=O)c2ccco2)ccc1Br`: for the setting “at 35 µM”, the inhibition is -0.5% (inactive).

`O=C(c1ccc(S(=O)(=O)N2CCOCC2)cc1)N1CCN(c2ccccc2)CC1`: the inhibition (at 35 µM) is -4.2% (inactive).

Take `O=C(OCc1ccc(-c2ccccc2)cc1)c1cccc(O)c1`: under “at 35 µM”, the inhibition was -0.5% (inactive).

Regarding `COc1ccc(Nc2ccc([N+](=O)[O-])cn2)cn1`, the inhibition was 82% (inactive) (at 35 µM) and 20.1% (confirmation average, at 20 µM).

As to `O=C(CSc1ncccn1)N1CCCC1`, the inhibition (at 35 µM) was -5.6% (inactive).

For the compound `CSCCC(NS(=O)(=O)c1ccccc1F)C(=O)N1CC=C(c2ccccc2)CC1` (stereo unspecified), the inhibition (at 35 µM) is 0% (inactive).

In the case of `Cc1cc(NC(=O)CCC(=O)N(CC(=O)NC2CCCC2)c2ccc(F)cc2)no1`, under “at 35 µM”, the inhibition is -1.3% (inactive).

For the compound `COc1ccc(-c2nonc2NC(=O)c2oc3ccc(F)cc3c2C)cc1OC`, the inhibition (at 35 µM) is -3.8% (inactive).

As to `O=C1OCC2=C1C(c1ccccc1)CC(=O)N2c1cccc(F)c1` (stereo unspecified), the inhibition reads like this: (at 35 µM) 4.2% (active); (confirmation average, at 20 µM) 96.6%.

With `CCN(CC)c1ccc(/C=N/Nc2nc(C)cc(C)n2)c(O)c1`, the inhibition by setting is: (at 35 µM) 83.3% (active); (confirmation average, at 20 µM) 87.6%.

With `CCOc1ccc(Br)cc1S(=O)(=O)N1CCC(C(=O)O)CC1`, under “at 35 µM”, the inhibition is -7.6% (inactive).

As to `Cc1cccc(NC(=O)/C(=C\c2ccco2)NC(=O)c2ccccc2)c1`, the inhibition (at 35 µM) was 57.6% (active).

Consider `Cc1ccc(NC(=O)C2CCN(S(=O)(=O)c3ccc4c(c3)NC(=O)CO4)CC2)cc1C`, for which the inhibition (at 35 µM) is -7.3% (inactive).

Consider `CN1CCN(C(=O)c2ccccc2NC(=O)COc2ccccc2Cl)CC1`, for which the inhibition (at 35 µM) is -9.2% (inactive).

As for `CCOc1ccc(-n2cnnn2)cc1S(=O)(=O)N1CCC(C)CC1C` (stereo unspecified), the inhibition reads like this: (at 35 µM) 3.6% (active); (confirmation average, at 20 µM) 90.8%.

For `Cn1cc(/C=C/c2nc3ccccc3c(=O)n2-c2cccc([N+](=O)[O-])c2)c2ccccc21`, the inhibition (at 35 µM) is -2.7% (inactive).

For `COc1ccc(OC)c(C(O)c2nc3ccccc3n2C)c1` (stereo unspecified), the inhibition (at 35 µM) is -3.8% (inactive).

Take `CCOc1ccc(-c2n[nH]c(=S)n2/N=C/c2cc3c(cc2[N+](=O)[O-])OCO3)cc1`: the inhibition runs as follows: (at 35 µM) 86.2% (active); (confirmation average, at 20 µM) 80.4%.

As to `NS(=O)(=O)c1ccc(CCNC(=O)Nc2ccc(Cl)cc2)cc1`, the inhibition (at 35 µM) was -4.8% (inactive).

Turning to `CCC(CC)C(=O)N1CCN(c2cccc(C)c2C)CC1`, where the note is “at 35 µM”, the inhibition was -9.8% (inactive).

For the compound `O=C(OCC1O[C@@H](OC(=O)c2cc(O)c(O)c(O)c2)[C@@H](OC(=O)c2cc(O)c(O)c(O)c2)[C@@H](OC(=O)c2cc(O)c(O)c(O)c2)[C@@H]1OC(=O)c1cc(O)c(O)c(O)c1)c1cc(O)c(O)c(O)c1` (stereo partly specified), where the note is “at 35 µM”, the inhibition was 92% (active).

`CCN1C(=O)/C(=c2\s/c(=C3\Sc4ccccc4N3C)c(=O)n2C)N(C)C1=S`: for the setting “at 35 µM”, the inhibition is -3% (inactive).

Regarding `CC1CN(C(=S)Nc2ccc(S(N)(=O)=O)cc2)CC(C)O1` (stereo unspecified), the inhibition (at 35 µM) is 4.3% (inactive).

In the case of `O=C(N/N=C/c1ccccc1O)C1CCCC1`, the inhibition (at 35 µM) is -4.4% (inactive).

`CCOc1ccc(N(C)Cc2cc(=O)oc3ccc(OC)cc23)cc1`: the inhibition (at 35 µM) was 4.8% (inactive).

`Cc1cccc(-c2nc3ccc(C(=O)NCCN4CCN(C)CC4)cc3nc2-c2cccc(C)c2)c1`: under “at 35 µM”, the inhibition was -1.5% (inactive).

On to `COc1ccccc1C(=O)N/C(=C/c1ccc2c(c1)OCO2)C(=O)Nc1cccc(C(=O)O)c1`, for which the inhibition (at 35 µM) is -11.5% (inactive).

In the case of `CN(C(=O)CCNC(=O)Cn1ccc2ccccc2c1=O)c1ccc(Br)cc1`, where the note is “at 35 µM”, the inhibition is 1.5% (inactive).
